Hits are enriched below; roughly 2% of the tested compounds scored in any of these assays.
PrPC surface inh – inhibitors of human cell surface prion protein PrPC, primary screen, cell-based, TR-FRET; 370,000 tested, 0.43% active; Major prion protein (Homo sapiens), P04156; AID 720596, 2013; inhibition, % at 13.8 µM; TR-FRET read-out; in the data active = inhibition above about 24%
PfHsp40 rescue – rescue of yeast from PfHsp40 toxicity, primary screen, S. cerevisiae, ATP luminescence; S. cerevisiae expressing PfHsp40, growth rescue; growth rescue, % at 12.5 µM; 340,000 tested, 0.68% active; AID 504582, 2011; in the data active = growth rescue above about 28%, passing the limit was not always enough; inconclusive = no clear call, values can overlap the other calls;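 also: yeast W303a lacking pdr1 and pdr3 grown in galactose medium; growth measured after three days at 30 °C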
PrP UTR inh – inhibition of PrP 5' UTR reporter expression | AID 488862, 2010 | cell-based PrP 5' UTR mRNA reporter, plate reader | 340,000 tested, 0.35% active | inhibition, % (concentration not given with the values); in the data active = inhibition above about 52%
CCHF vOTU inh – CCHFV vOTU protease inhibitors, primary screen, biochemical, Pep-AMC substrate, fluorescence; AID 651958, 2012; 370,000 tested, 0.55% active; Crimean-Congo hemorrhagic fever virus L polyprotein viral ovarian tumor (vOTU) protease …; inhibition, % at 11.5 µM; in the data active = inhibition above about 30%
BJeLR viability – MLPCN primary cell-based screen for lethality selective to Ras in HRASV12 cells; BJeLR (HRASV12) viability, CellTiter-Glo ATP luminescence, 48 h; inhibition, % (concentration not given with the values); 300,000 tested, 0.17% active; in the data active = inhibition above about 50%; inconclusive = no clear call, values can overlap the other calls
Y pestis TopoI – Yersinia pestis topoisomerase I inhibitors, primary screen, biochemical, cleavage product accumulation, plate reader, single point. DNA topoisomerase I (Yersinia pestis CO92). activity, % at 10 µM. 360,000 tested, 0.064% active. Y. pestis Topo-I cleavage product accumulation. AID 504884, 2011; in the data active = activity above about 50%, passing the limit was not always enough; inconclusive = no clear call, values can overlap the other calls
PrPC TRFRET cf – confirmation of inhibitors of cell surface human prion protein, confirmation, cell-based, TR-FRET; shares compounds with PrPC surface inh; cell surface PrPC level; inhibition, % at 13.8 µM; 1,500 tested, 65% active; in the data active = inhibition above about 25%
LD9 cytotox – cytotoxicity in LD9 cells, cytotoxicity control for cell surface PrPc inhibitor project, cell-based, luminescence, high throughput. 1,500 tested, 29% active. luminescence viability. shares compounds with PrPC surface inh. inhibition, % at 13.8 µM; in the data active = inhibition above about 9.5%
Large screens that a line does not name were inactive (follow-up assays come after a bar, where shown).

C[C@H]1Cn2cnc(C(=O)N(C)Cc3ccccc3)c2C(=O)N1	none (no result: PfHsp40 rescue, PrP UTR inh, BJeLR viability, Y pestis TopoI)
O=C1C=CC(O)(c2cc(=O)c3c(O)cc(O)cc3o2)C=C1	PrPC surface inh 82 | PrPC TRFRET cf 77 | LD9 cytotox 59
CCc1cc2c(=O)c(-c3ccc4c(c3)OCO4)coc2c(CN(C)C)c1O	PrPC surface inh 86 | PrPC TRFRET cf 95 | LD9 cytotox inactive
CC(=O)c1sc(NC(=O)c2ccccc2)nc1-c1ccccc1	none
Cc1ccc(C(C)C)c(OCc2ccc(C(=O)N/N=C/c3ccc(O)c(O)c3)cc2)c1	PrPC surface inh 28 | PrPC TRFRET cf 41 | LD9 cytotox 11
C(=N\Nc1nc2ccccc2[nH]1)/c1ccncc1	none
Cc1cccc(OCCCC(=O)Nc2nc3ccccc3[nH]2)c1	PrPC surface inh 29 | PrPC TRFRET cf 25 | LD9 cytotox inactive
Cc1cc(NC(=O)CSc2nc(-c3ccccc3)c(C#N)c(=O)[nH]2)no1	PrPC surface inh 41 | PrPC TRFRET cf 56 | LD9 cytotox inactive
c1csc(CNc2nc(NCC3CCCCC3)c3sccc3n2)c1	PrPC surface inh 26 (no result: PfHsp40 rescue, PrP UTR inh, BJeLR viability) | PrPC TRFRET cf 26 | LD9 cytotox 14
CCC(Sc1nc(-c2ccccc2)c(C#N)c(=O)[nH]1)C(=O)Nc1nnc(C)s1 (stereo not given)	PrPC surface inh 28 | PrPC TRFRET cf 48 | LD9 cytotox inactive
CS(=O)(=O)N(CC(=O)Nc1cccc(F)c1)c1cccc([N+](=O)[O-])c1	none
CC(=O)c1sc(NC(=O)c2c(F)cccc2F)nc1-c1ccccc1	PrPC surface inh 25 | PrPC TRFRET cf inactive | LD9 cytotox inactive
Cc1nc2ccc(Br)cc2c(-c2ccccc2)c1C(=O)O	PrPC surface inh 62 | PrPC TRFRET cf 82 | LD9 cytotox inactive
CCCC(=O)NC(c1ccc(Cl)cc1Cl)c1ccc2cccnc2c1O (stereo not given)	PrPC surface inh 28 | PrPC TRFRET cf inactive | LD9 cytotox 12
Cc1ccc(O)c(-c2cc(-c3ccccc3[N+](=O)[O-])[nH]n2)c1	none
COC(=O)[C@]12C[C@H](CC(=O)NCCc3ccccc3OC)C(=O)N(Cc3ccco3)C1=C[C@H](C1CCCC1)O[C@@H]2C	none (no result: PfHsp40 rescue, PrP UTR inh, BJeLR viability, Y pestis TopoI)
COCc1cc(N2CCN(C(=O)OC(C)(C)C)C[C@H]2C)ccc1N1CCN(Cc2ccccc2)[C@@H](C)C1	none (no result: PfHsp40 rescue, PrP UTR inh, BJeLR viability, Y pestis TopoI)
Cc1cc(C)nc(NS(=O)(=O)c2ccc(NC(=O)CSc3nc(-c4ccccc4)c(C#N)c(=O)[nH]3)cc2)n1	PrPC surface inh 50 | PrPC TRFRET cf 72 | LD9 cytotox inactive
CC(COc1ccc(Cl)cc1)CN1CCC(C(O)(c2ccccc2)c2ccccc2)CC1 (stereo not given)	none (no result: PfHsp40 rescue, PrP UTR inh, BJeLR viability, Y pestis TopoI)
O=C1C(=C(c2ccccc2)N2CCOCC2)Cc2ccccc21	PrPC surface inh 33 (no result: PfHsp40 rescue, PrP UTR inh, BJeLR viability) | PrPC TRFRET cf inactive | LD9 cytotox 98
CCOC(=O)C1=CCC(c2ccc([N+](=O)[O-])cc2)N(S(=O)(=O)c2ccc(C)cc2)C1 (stereo not given)	none (no result: PfHsp40 rescue, PrP UTR inh, BJeLR viability, Y pestis TopoI)
COc1ccc([C@H](C#Cc2ccccc2)CC(=O)O)cc1OC1CCCC1	none (no result: PfHsp40 rescue, PrP UTR inh, BJeLR viability, Y pestis TopoI)
COC(=O)[C@]12C[C@H](CC(=O)NCc3cccc(C(F)(F)F)c3)C(=O)N(CCc3ccc(OC)c(OC)c3)C1=C[C@H](C(C)C)O[C@@H]2C1CC1	none (no result: PfHsp40 rescue, PrP UTR inh, BJeLR viability, Y pestis TopoI)
COc1cc(/C=N\NC(=O)C2COc3ccccc3O2)cc(OC)c1O (stereo not given)	none
Cc1ccc(S(=O)(=O)c2cccc(S(=O)(=O)N3CCCC3)c2)cc1S(=O)(=O)N1CCCC1	PrPC surface inh 34 | PrPC TRFRET cf 30 | LD9 cytotox inactive
Cc1nn(-c2ccccc2)c(Cl)c1C1C(C#N)=C(N)Oc2c1c(=O)oc1ccccc21 (stereo not given)	PrPC surface inh 36 | PrPC TRFRET cf inactive | LD9 cytotox inactive
N#Cc1c(-c2ccccc2)nc(SCC(=O)Nc2ccccc2)[nH]c1=O	PrPC surface inh 28 (no result: BJeLR viability) | PrPC TRFRET cf 39 | LD9 cytotox inactive
COc1ccccc1CC(=O)Nc1ccc(S(=O)(=O)N2CC(C)CC(C)C2)cc1 (stereo not given)	none (no result: BJeLR viability)
COc1ccc(OCC(=O)Nc2nc3c(s2)CCCC3)cc1	none
Cc1ccc2nc(Br)c3c(c2c1)OC(CBr)C3 (stereo not given)	PrPC surface inh 29 | PrPC TRFRET cf 43 | LD9 cytotox inactive
CC(=O)NC(c1ccc(Cl)cc1Cl)c1ccc2cccnc2c1O (stereo not given)	PrPC surface inh 32, PfHsp40 rescue 445 | PrPC TRFRET cf 35 | LD9 cytotox 31
COCC(=O)N(C)[C@H]1C[C@H]2c3[nH]c4cccc(-c5cccc(F)c5)c4c3CCN2C(=O)[C@H]1[C@H](C)O	none (no result: PfHsp40 rescue, PrP UTR inh, BJeLR viability, Y pestis TopoI)
Cn1c(COc2ccccc2)nnc1SCC(=O)Nc1ccccc1-c1ccccc1	none (no result: PfHsp40 rescue, PrP UTR inh, BJeLR viability, Y pestis TopoI)
COc1ccc2cc(C(=O)N(C)CC(=O)Nc3ccccc3Br)ccc2c1	PrPC surface inh 31 (no result: BJeLR viability) | PrPC TRFRET cf 44 | LD9 cytotox inactive
Cc1ccccc1C(=O)N/N=C/c1ccc([N+](=O)[O-])s1	none
COc1ccc2c(C)cc(SCc3c(C)noc3C)nc2c1	PrPC surface inh 67 | PrPC TRFRET cf 88 | LD9 cytotox inactive
COC(=O)C1=CO[C@@H](C)[C@H]2CN3CCc4c([nH]c5ccccc45)[C@@H]3C[C@H]12	PrPC surface inh 25 (no result: BJeLR viability) | PrPC TRFRET cf inactive | LD9 cytotox inactive
CCCCCCCCN1C(=O)N2Cc3ccccc3C2CS1(=O)=O (stereo not given)	none (no result: PfHsp40 rescue, PrP UTR inh, BJeLR viability, Y pestis TopoI)
COc1cc(C#Cc2c(-c3cncn3C)n(C)c3ccc(-c4ccc5[nH]ccc5c4)cc23)cc(OC)c1	PrPC surface inh 27 (no result: BJeLR viability) | PrPC TRFRET cf inactive | LD9 cytotox 14
COc1ccc(CN2CCC(CNC(=O)Nc3ccc(C)c(F)c3)CC2)cc1	none (no result: PfHsp40 rescue, PrP UTR inh, BJeLR viability, Y pestis TopoI)
CN(C)[C@H]1CCN(c2cccc3c2S(=O)(=O)N2CC[C@@H](C2)O3)C1	none (no result: PfHsp40 rescue, PrP UTR inh, BJeLR viability, Y pestis TopoI)
COc1ccc(-c2ncn(CCc3ccccc3OC)c2CC(C)C)cc1	none (no result: PfHsp40 rescue, PrP UTR inh, BJeLR viability, Y pestis TopoI)
Cc1cc2sc(C(=O)O)c(C)c2s1	PrPC surface inh 30 | PrPC TRFRET cf 42 | LD9 cytotox inactive
S=c1[nH]nc(-c2cc3c(s2)-c2ccccc2CC3)o1	none
CC(=O)C1=C(C)N(Cc2ccc(Br)cc2)C(=S)NC1c1ccc(F)cc1 (stereo not given)	none (no result: PfHsp40 rescue, PrP UTR inh, BJeLR viability, Y pestis TopoI)
